# Assay results published in PubChem BioAssay AID492963 (The Scripps Research Institute Molecular Screening Center, 2010).
# The whole screen tested about 1,100 compounds, of which about 420 (38%) were called active. The list is a sample of the results. A number with no mark means an inactive call. Rule as the data show it: active = inhibition above about 29%; inactive = the rest.
# Biological target: Orexin/Hypocretin receptor type 1 (Homo sapiens) (UniProt O43613)
# Assay: HCRTR1 blockers, calcium flux retest – fluorescence, CHO/OX1R cells, Fluo-8 calcium, orexin A, confirmation (AID 492963);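 also: 0% = agonist challenge alone and 100% = reference antagonist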
# Settings: orexin A calcium Fluo-8 fluorescence, at 5 µM, active compounds read high
# Sequence of Orexin/Hypocretin receptor type 1 (Homo sapiens) (O43613 whole entry, looked up): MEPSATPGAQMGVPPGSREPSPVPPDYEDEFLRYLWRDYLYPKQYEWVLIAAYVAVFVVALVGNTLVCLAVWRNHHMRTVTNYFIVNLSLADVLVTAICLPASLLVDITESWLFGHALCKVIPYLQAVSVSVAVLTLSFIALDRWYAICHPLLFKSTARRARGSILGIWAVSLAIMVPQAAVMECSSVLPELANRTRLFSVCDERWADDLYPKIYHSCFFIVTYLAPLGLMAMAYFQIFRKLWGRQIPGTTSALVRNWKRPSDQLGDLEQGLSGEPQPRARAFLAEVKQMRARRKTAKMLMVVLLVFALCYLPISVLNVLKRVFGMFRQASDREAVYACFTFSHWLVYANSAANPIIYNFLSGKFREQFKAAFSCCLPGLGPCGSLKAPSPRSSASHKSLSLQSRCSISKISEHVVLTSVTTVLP
row,SMILES,inhibition
1,Cc1ccc(NC(=O)COc2ccc(-n3ccnc3)cc2)cc1Cl,22.1%
2,c1coc(CNc2ncnc3ccccc23)c1,24.7%
3,COCc1c(C(=O)OCC(=O)Nc2ccc(OC(F)F)cc2)oc2ccccc12,26.3%
4,CCOc1ccc(/C=C/C(=O)OCC(=O)c2ccccc2OC)cc1OC,36.1% (active)
5,CC(C)(C)NC(=O)CN(C(=O)c1csnn1)c1ccccc1-c1ccccc1,18.8%
6,Cc1ccc2c(C)c(C(=O)N(C)CCC3CCCCO3)oc2c1C (stereo not given),-17.4%
7,COc1ccc(N2CC(C(=O)NCCN3C(=O)S/C(=C\c4cccnc4)C3=O)CC2=O)c(OC)c1 (stereo not given),26.6%
8,CCCCC(=O)NNC(=S)NC(=O)C(c1ccccc1)c1ccccc1,58.6% (active)
9,O=C(NC(Cc1c[nH]c2ccccc12)C(=O)N/N=C/c1ccc(Br)cc1)c1cccs1 (stereo not given),55.8% (active)
10,CCOc1ccc(CCNC(=O)C(CC)n2nc(C)n3c(cc4sccc43)c2=O)cc1OCC (stereo not given),25.3%
11,COc1cccc(C(=O)NC(=O)Nc2nc(C)cc(C(F)(F)F)n2)c1,35% (active)
12,O=C(N/N=C/c1sc(N2CCCCC2)nc1-c1cccs1)c1cccnc1,48.1% (active)
13,COc1ccc2sc(-c3ccc(N(C)C)cc3)c(C#CCO)c2c1,25.9%
14,O=C1C=C(c2ccc(Cl)cc2)C(=O)N1Nc1ccccc1,57% (active)
15,Cc1cc(N2CCCC2=O)cc(C)c1S(N)(=O)=O,1.01%
16,COc1ccc2[nH]cc(/C=C(/C#N)S(=O)(=O)c3ccccc3)c2c1,8.34%
17,O=C(Cn1[nH]c(=O)c2ccccc2c1=O)Nc1cccc(-c2nnc3n2CCCCC3)c1,24.9%
18,CCC(=O)N(C)C(c1ccccc1Cl)c1nnnn1-c1c(C)cccc1C (stereo not given),21.7%
19,COc1ccccc1CNC(=O)C1CCCN(S(=O)(=O)c2cccc3cccnc23)C1 (stereo not given),-1.33%
20,Cc1cccc(NS(=O)(=O)c2cccc(C(=O)NNC(=O)c3ccccc3O)c2)c1,14.2%

row,SMILES,inhibition
1,S=C(NCc1ccc(Cl)cc1)NC12CC3CC(CC(C3)C1)C2,10.8%
2,N#CC(=C1SC=CS1)c1nc(-c2ccccc2)cs1,87.3% (active)
3,O=C(Nc1cccc2cccnc12)c1cccc(N2C(=O)CCC2=O)c1,33.2% (active)
4,CCOC(=O)N1CCN(C(=O)c2ccc(S(=O)(=O)Nc3cccc(C(F)(F)F)c3)cc2)CC1,15.2%
5,Cn1c(N)c(C(=O)COC(=O)c2ccc3ccccc3c2)c(=O)n(C)c1=O,30.5% (active)
6,CCOc1cc(/C=C(\C#N)c2nc(-c3cccs3)c(NC(C)=O)s2)ccc1O,18%
7,Nc1nc(COC(=O)CCC(=O)c2ccc(Cl)cc2)nc(Nc2ccccc2)n1,19.1%
8,CCOC(=O)N1CCN(c2cc(C)c([N+](=O)[O-])cc2F)CC1,17.3%
9,O=C(Nc1cccc(NC(=O)N2CCN(c3ccccc3)CC2)c1)N1CCN(c2ccccc2)CC1,37.3% (active)
10,Cc1ccccc1S(=O)(=O)N1[C@@H](c2cccc(Cl)c2)C(C(=O)O)=CC[C@H]1c1ccc(Cl)cc1,43.3% (active)
11,CCn1c(SCC(=O)c2ccc3ccccc3c2)nnc1-c1cccs1,29.5% (active)
12,O=C(OC1CCOC1=O)c1ccc(-c2nc3ccccc3s2)s1 (stereo not given),43.4% (active)
13,COc1cccc(/C=N/Nc2cc(C)nc(-c3ccccc3O)n2)c1O,69.7% (active)
14,CCc1ccccc1OCC(=O)Nc1ccc(C)c(S(=O)(=O)N2CCCCCC2)c1,5.4%
15,COc1cc(CN2CC(C)CC(C)C2)cc([N+](=O)[O-])c1O (stereo not given),-4.4%
16,NC(=O)C1=C[C@@H](c2ccc3c(c2)OCO3)C[C@@H](OCCCCO)O1,1.6%
17,COc1cccc(/C=N/NC(=O)c2[nH]nc3c2CCc2ccccc2-3)c1O,20.3%
18,C=CCn1c(SCC(=O)Nc2nc3ccccc3s2)nnc1-c1ccccc1O,48% (active)
19,CC1(C)C2CC=C(/C=N/NC(=O)C3CC3)C1C2 (stereo not given),-24.5%
20,O=C(N/N=C/c1c(Cl)[nH]c2ccccc12)c1sc2ccccc2c1Cl,79% (active)
